Lamin A splicing – LMNA splicing modulation; HeLa LMNA splicing GFP/RFP minigene ratio, 48 h; Potency, µM (highest dose often 46.1 µM), inactives show top-dose ratio change, negative = inhibition, actives largely listed as inhibitors; 0.01% of 200,000 active; active means well fitted inhibition curve with a large enough effect in the signal ratio, with a control signal flat, not every such curve was filed as active; inconclusive means small, poorly fitted or top-dose-only effect, or effect the other way, or a change in a side signal; the % refers to the signal ratio; further: potency means the concentration at half of the fitted maximal effect; on the % scale 0 is the no-effect control and ±100 the full control effect
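Read-out is the ratio of GFP to DsRed2 object intensity, acquired by 488 nm laser-scanning cytometry on HeLa lamin A-EGFP minigene reporter cells. Compound incubation 48 hrs at 37 °C in Opti-MEM with 2% FBS; DMSO 0.5% final.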
HTT aggregate – reduces HttQ103-GFP aggregates in PC12 cells | Potency, µM (series often up to 46.1 µM), without a hit: at the top dose activity change, negative = inhibition, most hits filed as inhibitors | 1.1% of 220,000 active | PC12 HttQ103-GFP aggregates, Acumen cytometry, 40 h | AID 1688; further: potency means the concentration at half of the fitted maximal effect; on the % scale 0 is the no-effect control and ±100 the full control effect; nearly all actives have a fitted effect of over 60% in size
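Ecdysone-promoter PC12 model expressing HTT exon 1 Q103 fused to GFP, induced by tebufenozide at 100 nM final. Compounds titrated; aggregates sized 1–25 µm scored on a 488 nm laser cytometer.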
Epigenetic derep – derepresses silenced GFP reporter in murine cells. murine LDR cells, GFP reporter derepression, 30 h. Potency, µM (highest dose often 53.9 µM), inactives show at the highest dose GFP activation, most hits filed as activators. AID 1865. 0.2% of 280,000 active; further: potency means the concentration at half of the fitted maximal effect; % of control where 0% means no effect; nearly all actives have a fitted effect of over 60% in size
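Reporter derepression read as number of fluorescent GFP-positive objects, 20-120 um in size, counted by laser-scanning cytometer. Mouse LDR line with an epigenetically silenced CMV-GFP locus; compound incubation 30 h, 37 C.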
HTT cytoprotect – cytoprotection in Huntington HTT-Q103 PC12 cell model; Potency, µM (highest dose often 56.4 µM), for inactives: cytoprotection (ATP increase), most hits filed as activators; PC12 HTT-Q103 induced, cytoprotection, ATP luminescence, 40 h; 0.14% of 230,000 active; further: potency means the concentration at half of the fitted maximal effect; % of control where 0% means no effect; nearly all actives have a fitted effect of over 45% in size
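Compounds added alongside 100 nM tebufenozide, which induces toxic Q103 huntingtin exon 1-GFP in stable PC12 cells; surviving cells quantified by luminescent ATP measurement. Medium: phenol red-free DMEM, 5% equine and 5% calf serum.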
NPSR antagonist – blocks cAMP signaling of the human neuropeptide S receptor; Q6W5P4; CHO-NPSR cells, cAMP TR-FRET, antagonist mode; Potency, µM (titrated, usually from 38.3 µM), for the others: at the highest dose activity change, negative = inhibition, hits mostly inhibitors; 1% of 220,000 active; AID 1461; further: potency means the concentration at half of the fitted maximal effect; on the % scale 0 is the no-effect control and ±100 the full control effect; nearly all actives have a fitted effect of over 50% in size
Target sequence (Q6W5P4 whole entry, looked up): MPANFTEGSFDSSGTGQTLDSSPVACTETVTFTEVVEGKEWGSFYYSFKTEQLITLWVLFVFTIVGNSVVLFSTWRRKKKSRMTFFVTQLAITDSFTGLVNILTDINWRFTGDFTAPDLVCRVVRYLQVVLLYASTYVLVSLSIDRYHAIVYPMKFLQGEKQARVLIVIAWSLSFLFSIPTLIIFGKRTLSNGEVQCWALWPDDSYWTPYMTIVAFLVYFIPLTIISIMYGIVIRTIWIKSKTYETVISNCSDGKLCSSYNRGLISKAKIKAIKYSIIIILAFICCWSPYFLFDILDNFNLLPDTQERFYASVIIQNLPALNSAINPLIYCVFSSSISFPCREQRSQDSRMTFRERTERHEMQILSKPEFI
C127i cell count – parental c127i cell effect of epigenetic modulator hits; shares compounds with Epigenetic derep; mouse c127i parental cells, fluorescent cell count, 30 h; Potency, µM, inactives show top-dose fluorescent cell count, most hits filed as activators; 20% of 60 active; AID 493065
HCC4017 viab – reduces HCC4017 lung cancer cell viability among epigenetic modulators. HCC4017 NSCLC viability, CellTiter-Glo ATP luminescence, 72 h. AID 493071. Potency, µM (doses to about 46.1 µM), without a hit: top-dose activity change, negative = cytotoxicity, most hits filed as cytotoxic. shares compounds with Epigenetic derep. 30% of 45 active
H358 tox – reduces H358 lung cancer cell viability among epigenetic modulators; H358 NSCLC viability, ATP luminescence, 72 h; 30% of 45 active; Potency, µM (top dose mostly 46.1 µM), inactives show top-dose activity change, negative = viability loss, usual class: cytotoxic; shares compounds with Epigenetic derep
Active calls of the source: *; [ ] = remark or other dose. This is a sample that favours compounds with a hit; in the whole collection about 1.5% have one here. Unless noted, the call rests on the fitted dose curve; in most records, active means well fitted curve in the direction sought with a large enough effect; inconclusive means small, poorly fitted or top-dose-only effect, or another doubt; inactive means no such curve, though single readings can be large; an effect the other way counts as inactive or inconclusive.

Results for COc1ccc(C(=O)/C=C/Sc2nc3ccccc3o2)cc1 ?
HTT aggregate: 3%[9.22 µM]; Epigenetic derep: inconclusive; HTT cytoprotect: -38%[10 µM]; NPSR antagonist: inconclusive; C127i cell count: 10%; HCC4017 viab: 7.9µM*; H358 tox: 7.9µM*

What do the screens show for `C/C=C/c1ccc(OCC(=O)OCC(=O)NC2CC2)c(OC)c1`?
Lamin A splicing: -5%[46 µM]; HTT aggregate: -10%; Epigenetic derep: inconclusive; HTT cytoprotect: -24%; NPSR antagonist: 6%; C127i cell count: 2%; HCC4017 viab: 9%; H358 tox: 16%

How did CC(=O)NC(CC(C)C)C(=O)NC(Cc1ccccc1)C(N)=O (configuration not stated) do in these assays?
Lamin A splicing: -3%; HTT aggregate: 1%; Epigenetic derep: -1%; HTT cytoprotect: -14%; NPSR antagonist: -17%[7.67 µM]

What do the screens show for `Nc1nc(SCc2ccccc2Cl)nc2nc3c(cc12)CCCC3`?
Lamin A splicing: -8%; HTT aggregate: -2%; Epigenetic derep: -1%; HTT cytoprotect: -17%; NPSR antagonist: -13%[46.1 µM]

What do the screens show for `CCCCOC(=O)Cn1c2ccc(OC)cc2c2nc3ccccc3nc21`?
Lamin A splicing: 0%; HTT aggregate: -4%; Epigenetic derep: inconclusive; HTT cytoprotect: 18%; NPSR antagonist: -14%[46.1 µM]; C127i cell count: inconclusive; HCC4017 viab: inconclusive; H358 tox: inconclusive

Results for CC(=O)[C@H](CC(C)C)NC(=O)[C@@H](CC(C)C)NC(=O)[C@H](CC(C)C)NC(=O)OCc1ccccc1 ?
Epigenetic derep: 5µM*; HTT cytoprotect: -124%[1.9 µM]; C127i cell count: 1%

What do the screens show for `COc1cccc(N=Cc2c(O)n(-c3cccc(C)n3)c(=O)c3ccccc23)c1`?
Lamin A splicing: -6%; HTT aggregate: -9%; Epigenetic derep: -1%; HTT cytoprotect: -36%; NPSR antagonist: -24%[46.1 µM]

How did CN1Cc2cc(C(=O)c3ccccc3O)cnc2NC1=O do in these assays?
Lamin A splicing: 6%; HTT aggregate: 3%; Epigenetic derep: -1%; HTT cytoprotect: 0%; NPSR antagonist: -10%[46.1 µM]

Results for C=CCn1c(COc2ccc(Cl)cc2)nnc1SCC(=O)N/N=C/c1cccc(O)c1 ?
Lamin A splicing: -1%; HTT aggregate: 9%; Epigenetic derep: 0%; HTT cytoprotect: -18%; NPSR antagonist: -22%[46.1 µM]
